Reference: ChEMBL document CHEMBL4513216, “Probing the Open Global Health Chemical Diversity Library for Multistage-Active Starting Points for Next-Generation Antimalarials” (ACS Infect Dis, 2020)
Hit rate of the full screen: of about 69,000 compounds, about 8,600 (12%) showed an effect of 50% or more. The entries come from a sample that favours strong results as a whole.

The molecules below were run on Plasmodium berghei (assay: Screen against P. berghei liver stage (PbLuc), transformed with Luciferase, at 10uM). Conditions: tested at 10 uM.
Type: functional, HepG2

Q: `COc1cccc(-c2n[nH]cc2CNC2CCC(O)CC2)c1` (centres undefined) was tested. Which INHIBITION did it give?
A: 19.4%

Q: Which INHIBITION does the source give for `N#Cc1cccc(CN2CC[C@@H]3[C@@H]2CC(=O)N3Cc2cccnc2)c1` here?
A: 22.7%

Q: `CCn1cc(S(=O)(=O)N2CCCC3(CC=CNC3=O)C2)c(C)n1` (centres undefined) was tested. Which INHIBITION did it give?
A: -42.9%

Q: With `Cn1ccc(C(=O)N2CCN(c3cc(C#N)ccn3)CC2)cc1=O` as the molecule, how does the INHIBITION read?
A: 59.4%

Q: Which INHIBITION does the source give for `Cc1cc(C)cc(-c2cccc(CC3(C(=O)O)CCOCC3)c2)c1` here?
A: 38.7%

Q: For `Cc1nc(CN2CCc3nn(C)c(=O)cc3C2)oc1C`, which INHIBITION is on record?
A: -3.7%

Q: Which INHIBITION does the source give for `C[C@@H]1CN(C2CCN(c3ccccc3)CC2)CC[C@@]1(O)C1CCOCC1` here?
A: -2.61%

Q: With `Cc1ccc(-c2cc(C(=O)NCCCc3csc(N)n3)[nH]n2)o1` as the molecule, how does the INHIBITION read?
A: 64.6%

Q: Which INHIBITION does the source give for `Cc1ccc(N2CCc3ncnc(N(C)C)c3CC2)nn1` here?
A: 8.6%

Q: For `Cc1noc(C)c1CN1C[C@@H]2COC[C@H](C(=O)N3CCOCC3)[C@@H]2C1`, which INHIBITION is on record?
A: 13.6%

Q: How did the INHIBITION turn out when `CC(C)NC(=O)CNC(C)c1c(F)cccc1Cl` (centres undefined) was run?
A: 31.2%

Q: With `O=C(c1cnccn1)N1CCC2(CC1)CC(Oc1ccccc1)CO2` (centres undefined) as the molecule, how does the INHIBITION read?
A: 41.3%

Q: `CNc1cc(N2CCCC2CNCc2cccc(C(N)=O)c2)ncn1` (centres undefined) was tested. Which INHIBITION did it give?
A: 39.5%

Q: `CN1CCC(N2CCC(C(=O)N(C)C)CC2)CC1` was tested. Which INHIBITION did it give?
A: 28.5%

Q: With `CNC(=O)[C@@H](CC(C)C)N1CCC[C@H]1C(=O)N(C)Cc1ccccc1` as the molecule, how does the INHIBITION read?
A: 25.3%

Q: For `CCCn1cc(NC(=O)c2ccc(NC(=O)NC3CC3)cc2)ccc1=O`, which INHIBITION is on record?
A: -13.4%

Q: For `c1ccc(-c2cc(CN3CCCC(Cn4cncn4)C3)on2)cc1` (centres undefined), which INHIBITION is on record?
A: 11.6%

Q: With `CN(Cc1cccc(O)c1)CC1CCCN(CCc2ccc(Cl)cc2)C1` (centres undefined) as the molecule, how does the INHIBITION read?
A: 73.5%

Q: With `NC(=O)C1CCN(C(=O)CCCc2nnc(-c3ccccc3)o2)CC1` as the molecule, how does the INHIBITION read?
A: 33.7%

Q: Which INHIBITION does the source give for `CC(NCc1ccccc1Cl)c1ccc(OCC(=O)NC2CC2)cc1` (centres undefined) here?
A: 48.2%

Q: How did the INHIBITION turn out when `Cc1nsc(C(=O)NCCCc2ccccc2)n1` was run?
A: 58.1%

Q: `Cn1nc(-c2ccccc2)c(Br)c1C(=O)O` was tested. Which INHIBITION did it give?
A: 36.9%

Q: `CC(C)(C)c1nc(NS(=O)(=O)c2ccc(F)cc2)no1` was tested. Which INHIBITION did it give?
A: 51.6%

Q: Which INHIBITION does the source give for `CN(C)C(=O)NC1COC2(CCN(Cc3ccco3)CC2)C1` (centres undefined) here?
A: 27.6%

Q: With `Cc1ccc(CC(=O)N(C)CC2(O)CCCN(c3ccccn3)C2)s1` (centres undefined) as the molecule, how does the INHIBITION read?
A: -2.11%

Q: For `COCC(=O)N1CCC(C(=O)c2cc(C)cnc2N)CC1`, which INHIBITION is on record?
A: 58.1%

Q: How did the INHIBITION turn out when `CCOn1c(SC(C)C)nc2ccccc2c1=O` was run?
A: 56.3%

Q: `CC(CCc1ccccc1F)C(=O)NS(=O)(=O)CC1CC1` (centres undefined) was tested. Which INHIBITION did it give?
A: 10.6%

Q: Which INHIBITION does the source give for `CNS(=O)(=O)c1ccc(CN2CCCN(Cc3ccncc3)CC2)cc1` here?
A: 55.7%

Q: With `O=C(c1cnccn1)N1C[C@@H]2CN(Cc3cccnc3)CCO[C@@H]2C1` as the molecule, how does the INHIBITION read?
A: 22.5%

Q: Which INHIBITION does the source give for `O=C(Cc1ccccn1)N1C[C@H](OCc2cccnc2)[C@H]2COC[C@H]21` here?
A: -31%

Q: How did the INHIBITION turn out when `COc1ccc2c(ccn2CC(=O)Nc2n[nH]c(C(C)C)n2)c1` was run?
A: 35.7%

Q: Which INHIBITION does the source give for `O=S(=O)(c1ccc(F)c(F)c1)n1cc(Cl)cn1` here?
A: 42.1%

Q: `CSc1ccc(CN(C(=O)c2cc(C)[nH]c(=O)c2)C2CC2)cc1` was tested. Which INHIBITION did it give?
A: 50.8%
